Potency data for 12 molecules are collected here from PubChem BioAssay (Tox21).

Records with an inconclusive call do not appear. Entries that show only a call come without a potency. The source made the active and inactive calls. Calls come from the whole dose curve; as a rule, active = well fitted activation curve with a large enough effect in the repeat runs; inconclusive = weak or mixed curves; inactive = no such curve, though single readings can be large or run the other way. Non-standard residues stand in square brackets, D forms with d. Residues, ends and D or L forms follow the SMILES beside them. pGlu = O=C1CC[C@@H](C(=O)O)N1; Thz = O=C(O)[C@@H]1CSCN1
Potency is the fitted concentration of half-maximal effect.

Chain of Aryl hydrocarbon receptor (Homo sapiens) (P35869 whole entry, looked up): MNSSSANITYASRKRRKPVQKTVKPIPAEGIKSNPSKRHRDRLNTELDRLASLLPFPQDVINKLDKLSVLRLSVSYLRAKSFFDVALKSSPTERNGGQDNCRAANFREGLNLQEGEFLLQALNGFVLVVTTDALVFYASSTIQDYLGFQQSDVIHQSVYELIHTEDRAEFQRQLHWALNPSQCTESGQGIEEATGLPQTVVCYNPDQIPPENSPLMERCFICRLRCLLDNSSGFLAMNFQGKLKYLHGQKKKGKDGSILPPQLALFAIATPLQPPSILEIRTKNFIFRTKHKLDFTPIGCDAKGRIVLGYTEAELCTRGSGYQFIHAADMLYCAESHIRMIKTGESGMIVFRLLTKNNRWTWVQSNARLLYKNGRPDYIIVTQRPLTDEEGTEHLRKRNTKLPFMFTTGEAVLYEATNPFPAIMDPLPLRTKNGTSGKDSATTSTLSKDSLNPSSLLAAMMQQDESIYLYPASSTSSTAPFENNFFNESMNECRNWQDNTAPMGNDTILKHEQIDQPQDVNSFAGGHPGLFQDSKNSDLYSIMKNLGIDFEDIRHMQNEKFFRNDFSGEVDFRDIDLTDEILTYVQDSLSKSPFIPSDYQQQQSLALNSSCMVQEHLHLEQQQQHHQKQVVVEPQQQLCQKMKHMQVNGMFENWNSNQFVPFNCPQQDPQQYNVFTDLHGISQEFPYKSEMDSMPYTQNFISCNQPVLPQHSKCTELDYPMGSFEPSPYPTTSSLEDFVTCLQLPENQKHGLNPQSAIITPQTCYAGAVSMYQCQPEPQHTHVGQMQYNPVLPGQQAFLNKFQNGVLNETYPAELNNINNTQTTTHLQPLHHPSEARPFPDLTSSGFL

The assay has as its target Aryl hydrocarbon receptor (Homo sapiens) (UniProt P35869). In words: qHTS assay to identify small molecule that activate the aryl hydrocarbon receptor (AhR) signaling pathway (AID 743085).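 For activation: HG2L7.5c1 human HepG2 liver cells with stably integrated DRE-driven firefly reporter.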 Note: nearly all actives have a fitted effect of over 15% in size. The conditions noted are these: HepG2 AhR-luc (HG2L7.5c1), luciferase, 24 h; series mostly up to 70.3 µM. In a few lines:
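24 h compound exposure, 37C, HepG2-derived HG2L7.5c1 cells with DRE-responsive luciferase. Readouts: fluorescence viability, then luminescence at room temperature after 30 min.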
Turning to `O=C1CC[C@@H](C(=O)N2CSC[C@H]2C(=O)O)N1` ([pGlu]-[Thz]-OH), the Potency entry is “inactive”. The value for `COc1ccc(CC2c3cc(OC)c(OC)cc3CC[N+]2(C)CCC(=O)OCCCCCOC(=O)CC[N+]2(C)CCc3cc(OC)c(OC)cc3C2Cc2ccc(OC)c(OC)c2)cc1OC` (configuration not stated) was “inactive”; that for `CCN(CC)CCCC(C)Nc1cc(/C=C/c2ccccc2Cl)nc2cc(Cl)ccc12` (configuration not stated) was 26.6 µM (active); that for `CO[C@H]1O[C@@H]2O[C@@]3(C)CC[C@H]4[C@H](C)CC[C@@H]([C@H]1C)[C@@]24OO3` was “inactive”. For `CO[C@H]1C[C@@H]2CC[C@@H](C)[C@@](O)(O2)C(=O)C(=O)N2CCCC[C@H]2C(=O)O[C@H]([C@H](C)C[C@@H]2CC[C@@H](OCCO)[C@H](OC)C2)CC(=O)[C@H](C)/C=C(\C)[C@@H](O)[C@@H](OC)C(=O)[C@H](C)C[C@H](C)/C=C/C=C/C=C/1C`, the Potency entry is “inactive”. For the molecule `COc1ccc(-c2noc(CC(=O)O)c2-c2ccc(OC)cc2)cc1`, the Potency result is “inactive”. Take `Cn1c(O)c(N=NC(N)=S)c2ccccc21`: the Potency was 1.06 µM (active). In the case of `Nc1ncnc2c1ncn2CCOCP(=O)(O)O`, the Potency entry was “inactive”. Take `CC(=C\c1ccccc1)/C=C1/SC(=S)N(CC(=O)O)C1=O`: the Potency entry was “inactive”. Take `CC(CCc1ccc(O)cc1)NCC(O)c1ccc(O)cc1` (configuration not stated): the Potency entry is “inactive”.

Consider `C[C@H](CCCC(C)(C)O)[C@H]1CC[C@H]2[C@@H]3CC=C4C[C@@H](O)CC[C@]4(C)[C@H]3CC[C@]12C`, for which the Potency entry was “inactive”.

As for `CO[C@H]1C[C@@H]2CC[C@@H](C)[C@@](O)(O2)C(=O)C(=O)N2CCCC[C@H]2C(=O)O[C@H]([C@H](C)C[C@@H]2CC[C@@H](OC(=O)C(C)(CO)CO)[C@H](OC)C2)CC(=O)[C@H](C)/C=C(\C)[C@@H](O)[C@@H](OC)C(=O)[C@H](C)C[C@H](C)/C=C/C=C/C=C/1C`, the Potency result was “inactive”.
